# Experimental data: ChEMBL document CHEMBL1961873, “Compounds: GSK PKIS; Assays: Nanosyn kinase panel” (2012)
# Target: Tyrosine-protein kinase Fyn (Homo sapiens) (UniProt P06241)
# Details: at 0.1 µM
# Sequence of Tyrosine-protein kinase Fyn (Homo sapiens) (P06241 2-537 limits assumed): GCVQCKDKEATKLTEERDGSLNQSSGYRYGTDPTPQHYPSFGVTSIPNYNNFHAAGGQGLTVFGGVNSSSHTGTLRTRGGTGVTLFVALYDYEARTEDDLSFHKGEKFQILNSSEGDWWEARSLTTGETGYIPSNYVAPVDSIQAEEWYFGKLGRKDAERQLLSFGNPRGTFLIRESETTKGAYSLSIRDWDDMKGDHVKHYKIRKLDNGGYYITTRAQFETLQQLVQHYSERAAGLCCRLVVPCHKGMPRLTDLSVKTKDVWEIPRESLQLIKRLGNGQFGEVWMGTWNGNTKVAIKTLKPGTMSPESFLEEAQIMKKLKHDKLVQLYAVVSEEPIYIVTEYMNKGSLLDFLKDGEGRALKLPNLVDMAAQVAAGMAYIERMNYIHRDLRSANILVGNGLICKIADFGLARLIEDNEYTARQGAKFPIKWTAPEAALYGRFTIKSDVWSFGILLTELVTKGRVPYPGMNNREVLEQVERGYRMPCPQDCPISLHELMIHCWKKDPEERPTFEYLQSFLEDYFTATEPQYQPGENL
row,SMILES,inhibition
1,CC(=O)Nc1cccc(C#Cc2cncnc2Nc2ccc(OCc3cccc(F)c3)c(Cl)c2)n1,1.08%
2,O=C1NC(=O)C(c2ccccc2Cl)=C1Nc1cccc(O)c1,1.1%
3,COc1ccc2cc(-c3c(-c4ccncc4)nc(-c4ccc([S+](C)[O-])cc4)n3C)ccc2c1 (centres undefined),3.05%
4,NS(=O)(=O)c1ccc(N/N=C2\C(=O)Nc3ccc(C(=O)NCCc4c[nH]cn4)cc32)cc1,3.46%
5,CCCN1CCC=C(c2ccc(Nc3nc(Nc4ccccc4C(N)=O)c4cc[nH]c4n3)c(C)c2)C1,4.83%
6,CCn1c(-c2nonc2N)nc2cnc(Oc3cccc(NC(=O)c4ccc(OCCN5CCOCC5)cc4)c3)cc21,1.07%
7,CC1=C(C(=O)Nc2ccc3[nH]ncc3c2)C(c2ccc3ccccc3c2)CC(=O)N1 (centres undefined),2%
8,COc1cc(C)c(NC(=O)CN(C)C)cc1Nc1nc(Nc2cccc(F)c2C(N)=O)c2cc[nH]c2n1,1.54%
9,CN1CCC(C(=O)Nc2n[nH]c3nnc(-c4ccccc4)cc23)CC1,0.66%
10,CCN1CCC(CC(=O)Nc2n[nH]c3nc(-c4cccs4)c(Br)cc23)CC1,-0.42%
11,Nc1nc(-c2ccccn2)c(-c2ccc3ncccc3n2)s1,-1.79%
12,[O-][S+]1CCN(Cc2ccc(-c3ccc4ncnc(Nc5ccc(OCc6ccccc6)c(F)c5)c4c3)o2)CC1,0.67%
13,N#Cc1c(NC(=O)c2cccc3ccccc23)sc2c1CCCC2,2.07%
14,COC(=O)Nc1nc2cc(Oc3cccc(NC(=O)Nc4cc(C(F)(F)F)ccc4F)c3)ccc2[nH]1,1.12%
15,O=C1NC(=O)C(c2ccc(Cl)cc2)=C1Nc1ccc(Cl)c(C(=O)O)c1,2.16%
16,COc1cc2ncn(-c3cc(OCc4ccccc4C(F)(F)F)c(C(N)=O)s3)c2cc1OC,-0.99%
17,Nc1ncnc2occ(-c3ccc(NC(=O)Nc4cccc(C(F)(F)F)c4)cc3)c12,3.58%

row,SMILES,inhibition
1,CNC(=O)c1cncc(/C=C/c2c(Cl)cccc2Cl)c1,0.89%
2,COc1ccc(-c2ccncc2)cc1C(N)=O,2.01%
3,NCc1ccc(-c2nc(-c3ccc(Cl)c(O)c3)c(-c3ccncc3)[nH]2)cc1,5.91%
4,Fc1cccc(COc2ccc(Nc3ncnc4cc(-c5ccc[nH]5)sc34)cc2Cl)c1,-2.98%
5,Cc1ccc(NC(=O)c2ccnc(N3CCCC3)c2)cc1-c1ccc(C(=O)NCC2CC2)cc1,-2.42%
6,Cc1cc(O)cc(C)c1/C=C/c1cncc(-c2nn[nH]n2)c1,3.99%
7,COc1ccccc1Nc1ncc(-c2ccccc2)o1,4.02%
8,CS(=O)(=O)CCNCc1ccc(-c2ccc3ncnc(Nc4ccc(OCc5ccccc5)c(Cl)c4)c3c2)o1,2.44%
9,CS(=O)(=O)Nc1ccc(N/C=C2\C(=O)Nc3ccccc32)cc1,0.12%
10,COc1cc2ncn(-c3cc(O[C@@H](C)c4ccccc4Cl)c(C(N)=O)s3)c2cc1OC,3.53%
11,COc1cc2ncn(-c3cc(O[C@H](C)c4ccccc4Cl)c(C(N)=O)s3)c2cc1OC,2%
12,NC(=O)c1ccc(-c2nc(-c3ccccn3)c(-c3ccc4c(c3)OCO4)[nH]2)cc1,1.15%
13,O=C1Nc2ccc(C(=O)c3ccco3)cc2C1=Cc1cc(Cl)c(O)c(Cl)c1,3.62%
14,COC(=O)Nc1nc2cc(Oc3ccc(NC(=O)Nc4cccc(C(=O)O)c4)cc3)ccc2[nH]1,-5.06%
15,COc1cc(C=NNc2ncnc3c2cnn3-c2ccccc2)ccc1O,11%
16,COc1ccc(COc2ccc(Cc3cnc(N)nc3N)cc2OC)cc1,0.22%
17,NS(=O)(=O)c1cccc(-c2ccc3c(NC(=O)C4CC4)n[nH]c3c2)c1,1.2%
